Results published in article PMC8769072, “Proteome‐scale mapping of binding sites in the unstructured regions of the human proteome” (Molecular Systems Biology, 2022).

Sequence of TLN1 309-401, Q9Y490 (Q9Y490 309-401): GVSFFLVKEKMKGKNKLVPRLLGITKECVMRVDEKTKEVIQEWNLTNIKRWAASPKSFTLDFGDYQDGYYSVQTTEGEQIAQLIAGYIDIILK
Sequence of TSG101 1-145, Q99816 (Q99816 1-145): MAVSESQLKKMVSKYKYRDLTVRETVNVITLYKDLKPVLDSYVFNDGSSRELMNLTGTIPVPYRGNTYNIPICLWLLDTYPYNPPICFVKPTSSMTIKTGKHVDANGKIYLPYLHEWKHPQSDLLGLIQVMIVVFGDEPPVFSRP
Sequence of YAP1 169-207, P46937 (P46937 169-207): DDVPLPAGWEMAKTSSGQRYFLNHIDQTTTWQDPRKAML

B1: ERVK-21, P62683 (peptide)
chain: GDTEAWQFPVMLEPMP
For B1, the “selected by phage display” value (TLN1 309-401, Q9Y490) was “confidence 2 (active)”.

B2: ERVK-6, Q7LDI9 (peptide)
chain: LPQYNNAPPPQAAVQQ
In the case of B2, the “selected by phage display” value (YAP1 169-207, P46937) is reported as “confidence 2 (active)”.

B3: ERVK-9, P63128 (peptide)
chain: LNPTAPPSRQGSELHE
With B3 the “selected by phage display” value (TSG101 1-145, Q99816) was “confidence 2 (active)”.
